Hits are enriched below; roughly 2.4% of the tested compounds scored in any of these assays.
SmPrx2 inh – blocks S. mansoni peroxiredoxin 2 enzymatic activity. S. mansoni Prx2 activity coupled to TGR/GSH (TGR is thioredoxin glutathione reductase), NADPH fluorescence loss, qHTS. Potency, µM. 65,000 tested, 0.07% active
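Prx2 activity was followed as the loss of NADPH fluorescence (ex 365/em 450 nm), read every 30 sec for 8 min after H2O2 start. The enzyme mix (50 nM Prx2, 25 nM TGR, GSH, NADPH; pH 7.4 phosphate buffer) was incubated with compound for 15 min at room temperature first.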
AmpC inh no det – AmpC beta-lactamase inhibition, detergent-free assay; Potency, µM (highest dose often 28.7 µM), for the others: top-dose activity change, negative = inhibition; P00811; AmpC nitrocefin hydrolysis, absorbance 480 nm, no detergent; 71,000 tested, 1.8% active; note: % of control where 0% means no effect
Target sequence (P00811 whole entry, looked up): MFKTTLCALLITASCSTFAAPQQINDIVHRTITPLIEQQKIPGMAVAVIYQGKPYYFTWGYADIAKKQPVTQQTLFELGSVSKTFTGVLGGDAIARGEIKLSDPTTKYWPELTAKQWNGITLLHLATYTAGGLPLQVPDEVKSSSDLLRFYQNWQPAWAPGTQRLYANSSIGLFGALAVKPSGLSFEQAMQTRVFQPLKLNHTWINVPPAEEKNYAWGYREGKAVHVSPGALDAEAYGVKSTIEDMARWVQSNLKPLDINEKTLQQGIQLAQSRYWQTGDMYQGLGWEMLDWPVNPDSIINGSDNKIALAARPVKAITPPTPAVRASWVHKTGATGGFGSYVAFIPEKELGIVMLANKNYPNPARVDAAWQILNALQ
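Enzyme, pH 7.0 phosphate. Compound titrations were pre-incubated with AmpC for 15 min at room temperature before nitrocefin (stock 800 uM) addition; product formation was recorded at 480 nm every 20 s for 4 min.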
AmpC det inh – blocks E. coli AmpC beta-lactamase in presence of detergent. Potency, µM (titrated, usually from 28.7 µM), inactives show at the highest dose activity change, negative = inhibition. AID 584. purified AmpC, nitrocefin hydrolysis with detergent. 71,000 tested, 0.09% active. P00811; active = well fitted curve in the direction sought with a large enough effect; inconclusive = small, poorly fitted or top-dose-only effect; note: % is set by controls: 0 for no effect and ±100 for the full control effect
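E. coli AmpC (5.3 nM) in 20 mM phosphate pH 7.0 with 0.01% Triton X-100, preincubated 15 min RT with compound; nitrocefin (2 uL of 800 uM stock) hydrolysis followed by 480 nm absorbance every 20 s over 4 min.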
Anthrax LT inh – blocks cellular internalization of anthrax lethal toxin; Cells, anthrax lethal toxin internalization, FRET ratio (460/530); Potency, µM (series often up to 40 µM), inactives show at the top dose activity change, negative = inhibition, most hits filed as inhibitors; 70,000 tested, 0.67% active; note: % is set by controls: 0 for no effect and ±100 for the full control effect; nearly all actives have a fitted effect of over 50% in size
An asterisk follows results filed as active; ? = inconclusive; · = no result given; ! = a repeat was not active; [ ] = another dose, or the depositor's remark. Unless noted, calls come from the whole dose curve. Potency is the fitted concentration of half-maximal effect.

SMILES	SmPrx2 inh	AmpC inh no det	AmpC det inh	Anthrax LT inh
CCCc1c(-c2ccc(O)cc2)nn(-c2ccc(O)cc2)c1-c1ccc(O)cc1	>57	7.9µM*!	-7%	?
O=C(N[C@@H](Cc1ccccc1)C(=O)CCl)OCc1ccccc1	>57	-2%	-5%	16µM*
CCc1ccc(Cn2nnc(C(=O)Nc3ccc(OC)cc3OC)c2N)cc1	>57	4µM*[single pt active]	10%	-10%
O=C1/C(=C/Nc2ccc3c(c2)OCO3)CCc2ccccc21	·	-17%	4%	7.9µM*
CN(C)CCSCCO	>57	0%[5.75 µM]	-4%[5.75 µM]	-16%[8 µM]
Cc1ccc(C)c(S(=O)(=O)Nc2ccccc2C(=O)Nc2cc(C)on2)c1	>57	6.3µM*	-4%	?
N#CC1=C2SCN(c3ccccc3)CN2C(=O)CC1c1ccccc1Cl (configuration not stated)	>57	2.5µM*	9%	?
O=C(O)c1ccccc1Nc1cccc(OCc2ccc3ccccc3n2)c1	>57	16µM*![single pt active]	-2%	16µM*!
CC(C)Cc1cc(C(=O)Nc2cc(Cl)ccc2Cl)no1	>57	4µM*[single pt active]	13%	-14%
CCC(C)SCc1nc2ccccc2[nH]1 (configuration not stated)	·	-12%	-4%	5%
CCOC(=O)c1cc(-c2ccccc2)n(CC(=O)O)c1C	>57	-5%	-5%	1%
O=C=Nc1ccc(Cl)c(Cl)c1	·	?	13%	16µM*
C=CS(=O)(=O)c1ccc(Oc2ccc(S(=O)(=O)C=C)cc2)cc1	?	15%	2%	4µM*
O=C(Nc1nc(-c2ccc(Cl)s2)cs1)c1cccs1	>57	?	4%	?
Oc1ccc(CNc2ccc(F)cc2)c2cccnc12	?	10µM*	1%	-6%
CCCCN(CC)CCNC(=O)c1cc2c(=O)n(C)c3ccccc3c2n1C	>57	4µM*[single pt active]	10%	5µM*
CN1CC=C(c2c[nH]c3ccccc23)CC1	>57	4µM*[single pt active]	11%	-13%
COc1ccc(C(c2c(O)ccc3ccccc23)N2CCOCC2)c(OC)c1 (configuration not stated)	>57	77%	12%	6.3µM*
OC(COc1ccc(Cl)c2ccccc12)CN1CCN(c2ccccn2)CC1 (configuration not stated)	>57	84%	7%	10µM*
O=C1c2ccccc2C(Nc2ccc(Cl)cn2)N1c1ccccn1 (configuration not stated)	>57	4µM*[single pt active]	15%	-22%
Cc1ccc(OCc2nc(-c3ccccc3)no2)c(C)c1	·	-10%	3%	?
CCc1ccc(N(CC(=O)NC2CCCCC2)S(=O)(=O)c2c(C)noc2C)cc1	>57	4µM*[single pt active]	12%	-24%
C[C@@H]1C[C@@H]2[C@H]3CCC4=CC(=O)C=C[C@]4(C)[C@]3(Cl)[C@@H](O)C[C@@]2(C)[C@@]1(O)C(=O)CO	>57	11%	-2%	-10%
O=C(CSc1nnc(Cc2cc(=O)[nH]c(=O)[nH]2)n1-c1ccc(Cl)cc1)NCC1CCCO1 (configuration not stated)	>57	7%	-2%	4%
COc1ccc(-n2c(Cc3cc(=O)[nH]c(=O)[nH]3)nnc2SCC(=O)N2CCC(C)CC2)cc1	>57	4µM*[single pt active]	14%	-5%
SMILES	SmPrx2 inh	AmpC inh no det	AmpC det inh	Anthrax LT inh
O=S(=O)(Nc1nccs1)c1cc(Cl)ccc1Cl	>57	10µM*[single pt active]	-5%	2%
Cc1ccc(O)c(C(=O)CC(=O)c2cccc(F)c2)c1	·	3%	-1%	?
COc1c2c(nc3ccccc13)O[C@H]([C@@](C)(O)CO)C2	>57	-11%[12.8 µM]	0%[12.8 µM]	-2%[3.58 µM]
CC(C)C[C@@H](CC(=O)N[C@@H](CCC(=O)O)CC(=O)O)NC(=O)[C@@H]1CNCC[C@H]1NC(=O)C[C@@H](NC(=O)C[C@H](CO)NC(=O)[C@@H]1CNCC[C@H]1N)C(C)C	>57	8%	-5%	3%
Oc1ccc(-c2nc(-c3ccc(O)c(O)c3)cs2)cc1	·	-24%	1%	13µM*
Cc1oc(C)c2c(=O)ccc3c(c12)OC(N)=C(C#N)C3c1ccccc1 (configuration not stated)	>57	-17%	-4%	-24%
CC(C)[C@@]1(NC(=O)[C@@H]2C[C@H]3c4cccc5[nH]cc(c45)C[C@@H]3N(C)C2)O[C@@]2(O)[C@H]3CCCN3C(=O)[C@@H](Cc3ccccc3)N2C1=O	>57	121%	-4%	?
CC1CCCCN1c1nnc(N)s1 (configuration not stated)	>57	-5%	17%	5%
Cc1cc(C)n2nc(SCC(=O)Nc3ccc(F)cc3)nc2n1	?	4µM*[single pt active]	13%	-1%
COc1ccc(CCNc2oc(-c3ccc(C)cc3)nc2C#N)cc1OC	>57	4µM*[single pt active]	12%	9%
Cc1cc(NC(=O)c2cc(-c3ccco3)on2)nn1Cc1ccc(Cl)cc1	>57	16µM*	-3%	-24%
COc1ccc(-n2cnc3c(sc4nccc(N(C)C)c43)c2=O)cc1	>57	-3%	-6%	·
NC[C@](O)(CS(=O)(=O)O)c1ccc(Cl)cc1	>57	4%	2%	-8%
O=C(Nc1cccnc1)C(Cc1ccccc1)n1cccc1 (configuration not stated)	>57	27%	8%	-1%
CC(C)=CCc1c2c(c3occ(-c4ccc(O)c(O)c4)c(=O)c3c1O)C=CC(C)(C)O2	>57	4µM*[single pt active]	-3%[5.75 µM]	?
CCC(C)Sc1nnc(Cc2cc(=O)[nH]c(=O)[nH]2)n1-c1ccc(OC)cc1 (configuration not stated)	>57	3.2µM*[single pt active]	13%	-12%
Cc1ccccc1OC1C=CC(c2ccccc2)OC1CO (configuration not stated)	·	·	·	-11%[8 µM]
N#CCCn1c(=O)c(-c2cc(F)cc(F)c2)nc2cnc(Oc3cccc(Cl)c3)nc21	>11	-4%	3%	?
CC(C)(C)OC(=O)N[C@@H](Cc1ccccc1)c1nnc(S(=O)(=O)Cc2cccc(F)c2)o1	>57	4µM*	5µM*	10µM*
CCN1CCCC1CNC(=O)c1cc2c(-c3cccc(OC)c3)nn(C)c2s1 (configuration not stated)	>57	55%	-3%	16µM*
O=C(c1ccncc1)N1CCC[C@@]2(CCN(c3ccccc3)C2)C1	>57	108%	-6%	?
CCCNC(=O)OC[C@@H]1O[C@H](CCO/N=C(\C)CCN2CCc3nc(-c4ccccc4)c(-c4ccccc4)cc3C2)C=C[C@@H]1Oc1ccc(OC)cc1	·	·	·	-4%[8 µM]
O=C(Nc1cnn(Cc2ccc(Cl)cc2Cl)c1)c1noc2c1CCCC2	>57	4µM*[single pt active]	13%	?
CN1CCN(CCCNC(=O)c2ccc(CS(=O)(=O)c3ccc(Br)cc3)o2)CC1	>57	22%	10%	-2%
CCOC(=O)c1c(NC(=O)CN2CCN(c3ccccn3)CC2)sc2c1CCCC2	>57	12%	-12%	-11%
SMILES	SmPrx2 inh	AmpC inh no det	AmpC det inh	Anthrax LT inh
COc1ccc2[nH]cc(CCNc3ccnc(-c4ccoc4)n3)c2c1	>57	-23%	10%	?
Cc1cc(/C=N/n2cnnc2)c(C)n1-c1cccc(Cl)c1	·	52%	-3%	12%
COc1cccc(-n2c(Cc3cc(=O)[nH]c(=O)[nH]3)nnc2SC(C)C)c1	>57	4µM*[single pt active]	13%	5%
CCCCCCN(C(=O)CCCCCN1C(=O)NC(c2ccc3ccccc3c2)C(C(=O)OCc2ccccc2)=C1C)C(C(=O)NCCCC)c1ccc(OCC(=O)OC)c(C(=O)OC)c1 (configuration not stated)	·	32%	13%	?
CCNc1ncc2nc(-c3ccc(Cl)cc3)c(=O)n(C)c2n1	>57	-12%	1%	1%
COc1cccc(-c2ccc3ncnc(N4CCOCC4)c3c2)c1	>57	?	10µM*	-30%
O=S(=O)(NCCO)c1cc[c]([Sb](=[O])([OH])[OH])cc1	>57	-11%[5.75 µM]	1%[5.75 µM]	-4%[8 µM]

From PubChem BioAssay
